# Sampled rows, rich in hits. Any-hit rate of the full collection: about 3.4%.
# KLK7 zymogen act = proKLK7 zymogen activators, primary screen, biochemical, fluorescence intensity; Kallikrein-7 (Homo sapiens), P49862; purified proKLK7, EDANS-DABCYL substrate fluorescence; 100% is mature enzyme control, 0% vehicle; activation, % at 7 µM; 370,000 compounds, 0.9% hits;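 active means activation above the mean of all tested compounds plus 3 SD, computed per campaign excluding outliers beyond control limits, cut at about 13% in these data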
# HGIII-sPLA2 inh = human group III sPLA2 inhibitors, primary screen, biochemical, QFRET, BODIPY PC-A2 liposome substrate; Group 3 secretory phospholipase A2 (Homo sapiens), Q9NZ20; QFRET BODIPY PC-A2 liposome hydrolysis, fluorescence; inhibition, % at 12.2 µM; 370,000 compounds, 0.56% hits; AID 743126, 2013;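 active means inhibition above mean plus 3 SD of compounds lying within the high and low control bounds, cut at about 19% in these data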;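 further: 0% = median of test compound wells and 100% = no enzyme DMSO wells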
# ADAM10 inh = human ADAM10 inhibitors, primary screen, biochemical, QFRET, HTS | inhibition, % at 7 µM | 370,000 compounds, 0.62% hits | recombinant ADAM10, EDANS/DABCYL FRET peptide cleavage, 3 h;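 active means inhibition above a per-campaign cutoff equal to the mean of compounds falling between control-based bounds plus 3 SD, cut at about 20% in these data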;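 further: 0% = DMSO wells while the 100% control is not disclosed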
# Target sequence (O14672 214-748 limits assumed): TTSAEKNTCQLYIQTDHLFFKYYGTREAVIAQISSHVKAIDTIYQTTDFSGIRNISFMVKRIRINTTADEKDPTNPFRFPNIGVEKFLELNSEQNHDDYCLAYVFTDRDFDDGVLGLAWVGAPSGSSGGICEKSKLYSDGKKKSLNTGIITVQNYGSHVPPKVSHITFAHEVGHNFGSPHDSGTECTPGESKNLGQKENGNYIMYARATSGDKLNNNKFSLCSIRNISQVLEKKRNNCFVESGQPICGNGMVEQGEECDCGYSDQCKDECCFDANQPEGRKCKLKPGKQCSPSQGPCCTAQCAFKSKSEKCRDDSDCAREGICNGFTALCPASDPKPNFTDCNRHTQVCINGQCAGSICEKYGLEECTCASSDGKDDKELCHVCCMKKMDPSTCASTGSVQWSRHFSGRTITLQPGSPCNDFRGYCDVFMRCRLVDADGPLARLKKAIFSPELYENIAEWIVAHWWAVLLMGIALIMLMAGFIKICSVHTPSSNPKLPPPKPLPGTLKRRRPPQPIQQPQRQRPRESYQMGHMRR
# PLC-beta3 inh = human PLC-beta3 inhibitors, primary screen, biochemical, fluorescence. 1-phosphatidylinositol 4,5-bisphosphate phosphodiesterase beta-3 (Homo sapiens), Q01970. Purified PLC-beta3, fluorogenic substrate. inhibition, % at 12.2 µM. 370,000 compounds, 0.18% hits; in the data active means inhibition above about 11%;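 further: 0% = median of compound wells on plate and 100% = full blocker control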
# PLC-gamma1 inh = PLC-gamma1 enzyme inhibitors, primary screen, biochemical, fluorescence, purified enzyme; AID 720700, 2013; 1-phosphatidylinositol 4,5-bisphosphate phosphodiesterase gamma-1 (Homo sapiens), P19174; fluorogenic substrate; 370,000 compounds, 0.84% hits; inhibition, % at 12.2 µM; in the data active means inhibition above about 9.5%
# ADAM17 inh = ADAM17 inhibitors, primary screen, biochemical, QFRET; AID 720648, 2013; inhibition, % at 6.95 µM; Disintegrin and metalloproteinase domain-containing protein 17 (Homo sapiens), P78536; recombinant ADAM17, EDANS/DABCYL FRET peptide cleavage; 370,000 compounds, 0.83% hits;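 active means inhibition above the mean of compounds lying between control limits plus 3 SD, set per campaign, cut at about 8.5% in these data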;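 further: 0% = DMSO-only wells as the low control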
# KLK7 act conf = proKLK7 zymogen activators, confirmation, biochemical, fluorescence intensity, triplicate | shares compounds with KLK7 zymogen act | purified proKLK7, EDANS-DABCYL substrate fluorescence; scaled: vehicle 0, mature enzyme 100 | activation, % at 7 µM | 3,200 compounds, 68% hits;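 active means activation, as change over the incubation, above the mean of all tested compounds plus 3 SD, cut at about 13% in these data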
# EDANS-DABCYL int = EDANS-DABCYL substrate optical interference, artefact control for kallikrein-7 zymogen activator project, biochemical, fluorescence intensity, high throughput | no enzyme, 4 h; solvent 0%, active enzyme control 100% | activation, % at 7 µM | shares compounds with KLK7 zymogen act | 3,200 compounds, 80% hits;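 active means activation above the all-compound mean plus 3 SD, ignoring values outside control-based bounds, cut at about 4.8% in these data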;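 further: value is the 4 h activation minus the activation read at time zero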
# * = called active by the depositor; i = inactive; nt = not tested or not shown.
SMILES,KLK7 zymogen act,HGIII-sPLA2 inh,ADAM10 inh,PLC-beta3 inh,PLC-gamma1 inh,ADAM17 inh,KLK7 act conf,EDANS-DABCYL int
Cc1cccc(NC(=O)CN2CCN(CC(=O)Nc3ccc(-c4ccccc4)cc3)CC2)c1C,1,-9,-6,-1,4,6,nt,nt
Cc1ccc(-c2c(C(=O)N/N=C/c3ccc4c(c3)OCO4)nnn2-c2nonc2N)cc1,195*,-20,-3,-54,-28,-5,71*,75*
CC(C)CN(C(=O)c1cc([N+](=O)[O-])cc([N+](=O)[O-])c1)C1CCS(=O)(=O)C1 (stereo not drawn),0,4,0,-3,-1,-7,nt,nt
Cc1coc2c1c(C)cc1oc(=O)c(CC(=O)N[C@@H](C)C(=O)O)c(C)c12,29*,3,i,i,i,-375,24*,27*
COc1ccc(CC(=O)NCC2CCN(C(=O)C(=O)c3cc4ccccc4o3)CC2)cc1,0,-3,4,1,0,-1,nt,nt
CS(=O)(=O)Oc1ccc2c(c1)O/C(=C\c1cccnc1)C2=O,16*,-5,-16,-71,-51,-10,15*,15*
C#CCn1c2ccccc2c(=O)n1C(C)CBr (stereo not drawn),1,2,-189,-26,-19,-44,nt,nt
CCCN1CCN(C(=O)c2cc3c(s2)-c2ccccc2OC3)CC1,66*,7,i,i,i,i,-94,84*
CCc1cc(=O)oc2c(CN3CCN(C)CC3)c(O)ccc12,38*,-2,i,i,i,i,72*,71*
CN(C)c1cccc2c(S(=O)(=O)NCC3CCN(C(=O)C(=O)c4cc5ccccc5o4)CC3)cccc12,0,-26,5,-294,-213,3,nt,nt
CC(=O)Nc1ccc2nc3ccccc3nc2c1,43*,4,-96,i,i,-46,46*,43*
Cc1ccc(OC(=O)N(C)C[C@@H]2OCc3cn(nn3)CCCC(=O)N([C@@H](C)CO)C[C@H]2C)cc1,0,3,-7,1,-2,-2,nt,nt
Cc1cccc2nc(-c3ccccc3)c(-c3ccc(CN4CCC(n5cc(-c6ccccc6)[nH]c5=O)CC4)cc3)nc12,-11,-17,-197,-67,-50,-38,nt,nt
COc1ccc(-c2cc(-c3nnc(SCc4cccc5ccccc45)n3N)[nH]n2)cc1,-1,6,-10,2,7,-23,nt,nt
CC(=O)Nc1ccc(S(=O)(=O)C(C#N)c2nc3ccccc3nc2NCCCO)cc1 (stereo not drawn),39*,-3,i,i,i,i,53*,69*
CCCCCCCCN1C(=O)[C@@H](CC(=O)N2CCN(C(=O)c3ccco3)CC2)C[C@@]2(C(=O)OC)C1=C[C@H](C1CCCC1)O[C@@H]2C,0,-4,9,3,3,1,nt,nt
O=C(Nc1ncc2c(n1)-c1ccccc1OC2)c1ccccc1Cl,16*,-7,i,-397,-271,i,0,-2
CC1(C)CC(=O)C(C=Nc2cccnc2/N=C/C2=C(O)CC(C)(C)CC2=O)=C(O)C1,25*,-31,-52,-157,-141,-18,-7,-4
COc1ccc(CN(C)CC(=O)Nc2cc(OC)c([N+](=O)[O-])cc2C)c(OC)c1,0,7,-3,-25,0,-1,nt,nt
N=c1c(C(=O)NC2CCCCC2)cc2c(=O)n3ccccc3nc2n1CC1CCCO1 (stereo not drawn),53*,7,i,i,i,i,8,21*
COc1ccc(-c2cc(C(F)(F)F)c(C#N)c(=O)[nH]2)cc1,17*,-15,i,-284,-207,i,40*,43*
CCC(=O)NC(c1cc(Cl)c2cccnc2c1O)C(C)C (stereo not drawn),0,11,13,-12,-13,5,nt,nt
COc1cc(OC)cc(C(=O)NCC(C)NC(=O)c2cc(OC)cc(OC)c2)c1 (stereo not drawn),0,-7,-5,-9,-5,-2,nt,nt
Cc1oc2c(CN3CCCC(C)C3)c(O)ccc2c(=O)c1-c1ccccc1 (stereo not drawn),33*,-9,i,i,i,-438,23*,23*
O=C(Nc1cccc(-c2nc3ccccc3[nH]2)c1)c1cccc(NC(=O)c2ccco2)c1,34*,-5,-235,-31,-34,-102,1,2
SMILES,KLK7 zymogen act,HGIII-sPLA2 inh,ADAM10 inh,PLC-beta3 inh,PLC-gamma1 inh,ADAM17 inh,KLK7 act conf,EDANS-DABCYL int
Cc1cccc(-c2cnc3cccnn23)c1,34*,0,i,i,i,-243,27*,35*
Cc1cc(C)nc(NC(=O)c2ccc([N+](=O)[O-])o2)n1,133*,-1,-10,1,0,-6,151*,146*
CC1=NN(C(N)=S)C(=O)C1N=Nc1ccc(C)cc1C (stereo not drawn),0,-2,1,2,3,-5,nt,nt
CSc1ccc(-c2cnc(N3CCC(C(N)=O)CC3)s2)cc1,nt,1,-37,-4,-1,-12,nt,nt
O=C(CSc1nncc2ccccc12)N1CCCCC1,0,2,3,-3,-2,1,nt,nt
N#Cc1sc(NCc2ccccn2)nc1Cl,0,-2,2,-3,3,-1,nt,nt
COCCn1c(=O)[nH]c(=O)c2c(C(F)(F)F)cc(-c3cccs3)nc21,31*,6,i,-287,-289,i,-13,-34
Cc1ccc(SCc2c(-c3ccccc3)nn(C)c2Cl)cc1,0,-12,3,-2,1,0,nt,nt
CCCN1C(=O)c2[nH]nc(-c3ccccc3)c2C1c1ccc(F)cc1 (stereo not drawn),0,-5,-11,2,3,-3,nt,nt
COc1ccc(-c2coc3c(CN4CCOCC4)c(O)ccc3c2=O)cc1,52*,-5,-384,-442,-319,-140,50*,56*
CCOc1cccc(-c2cnc3cccnn23)c1,41*,3,i,i,i,-236,37*,33*

# Compound activity deposited in PubChem by The Scripps Research Institute Molecular Screening Center.
